# Paper PMC7826789 (International Journal of Molecular Sciences, 2021)
compound,measurement,setting,value
Cc1ccc(NC(=O)Nc2ccccc2F)cc1-c1ccc(C(=O)Nc2ccncc2)cc1 [GSK1398477],Kinases covered,PDGFRB,PDGFRB
CC(C)N1CC(=O)N(C)c2cnc(Nc3cccc(S(=O)(=O)CCN4CCOCC4)c3)nc21 [BI00009348],Kinases covered,PIK3CG,PIK3CG
CNc1nc(-c2ccc3c(N)n[nH]c3c2)cc(N2C[C@@H](C(=O)Nc3ccccc3)CC[C@H]2C)n1 [GSK2298859],Kinases covered,PDPK1,PDPK1
CC[C@@H]1CO[C@H](C(=O)Nc2ccccc2)CN1c1cc(-c2ccc3c(N)n[nH]c3c2)nc(NC)n1 [GSK2376236],Kinases covered,PDPK1,PDPK1
O=C(Nc1ccccc1)Nc1cccc(Oc2ccc3nccn3n2)c1 [TPKI-39],Kinases covered,PDGFRB,PDGFRB
Cc1c(Cn2c(C)c(C)n3c(=O)cc(N4CCOCC4)nc23)cccc1C(F)(F)F [GSK2328680],Kinases covered,PIK3CB,PIK3CB
CN(C)C(=O)/C(C#N)=C/c1ccc(-c2nc3cnc4[nH]ccc4c3n2C2CCCCC2)o1 [FM-381],Kinases covered,PIK3C2G,PIK3C2G
COc1cc2ncn(-c3cc(O[C@H](C)c4ccccc4Cl)c(C(N)=O)s3)c2cc1OC [GSK237701A],Kinases covered,PDGFRB,PDGFRB
Cc1c(Cn2ccn3c(=O)nc(N4CCOCC4)cc23)cccc1C(F)(F)F [GSK2336394],Kinases covered,PIK3CB,PIK3CB
Cn1ccc2ncnc(Oc3ccc(NC(=O)Nc4ccccc4)cc3)c21 [TPKI-69],Kinases covered,PDGFRB,PDGFRB
COc1cc2c(cc1OC)C(=C(Nc1ccccc1)c1cccc(CN)c1)C(=O)N2 [BIBF0846CL],Kinases covered,PDGFRB,PDGFRB
COc1ncc(-c2cc(-c3ncc(CN4C[C@@H](C)O[C@@H](C)C4)o3)c3cn[nH]c3c2)cc1NS(C)(=O)=O [GSK2292767],Kinases covered,PIK3CD,PIK3CD
NS(=O)(=O)c1cccc(-c2ccc3nccc(-c4cccc(S(N)(=O)=O)c4)c3c2)c1 [GW867253],Kinases covered,PI4KB,PI4KB
same,Kinases covered,PIK3CG,PIK3CG
COc1ccc(-c2cc3c(C)nc(N)nc3n([C@H]3CC[C@H](OCCO)CC3)c2=O)cn1 [PFE-PKIS 29],Kinases covered,PI4KB,PI4KB
same,Kinases covered,PIK3C2B,PIK3C2B
same,Kinases covered,PIK3C2G,PIK3C2G
same,Kinases covered,PIK3CB,PIK3CB
same,Kinases covered,PIK3CD,PIK3CD
FC1=CC(C3=NC2=CC(OC)=C(OC)C=C2C(N[C@H]4[C@H]([C@](C)(O)C)CNC4)=N3)=C(O)C=C1.Cl.Cl [CCT241533],Kinases covered,PHK,PHK
CC(C)N1CCN(Cc2cnc(-c3cc(-c4cccc5[nH]ccc45)cc4[nH]ncc34)o2)CC1 [GSK2269557],Kinases covered,PIK3CD,PIK3CD
COc1ccc(-c2cc3c(C)nc(N)nc3n([C@H]3CC[C@H](O)CC3)c2=O)cn1 [PFE-PKIS 40],Kinases covered,PI4KB,PI4KB
same,Kinases covered,PIK3C2B,PIK3C2B
same,Kinases covered,PIK3C2G,PIK3C2G
same,Kinases covered,PIK3CB,PIK3CB
same,Kinases covered,PIK3CD,PIK3CD
same,Kinases covered,PIK3CG,PIK3CG
O=c1cc(N2CCOCC2)nc2n(Cc3ccccc3F)ccn12 [GSK2297428],Kinases covered,PIK3C3,PIK3C3
CC(C)C(=O)N[C@@H]1CCN(C(=O)Nc2nc3c(s2)-c2nc(-c4ccccc4Cl)ncc2CC3)C1 [BI00047804],Kinases covered,PIK3CG,PIK3CG
Cc1c(Cn2c(C)nn3c(=O)cc(N4CCO[C@H](C)C4)nc23)cccc1C(F)(F)F [GSK2373690],Kinases covered,PIK3CB,PIK3CB
same,Kinases covered,PIK3CG,PIK3CG
CNS(=O)(=O)c1ccc(N(C)C)c(Nc2ncnc3cc(OC)c(OC)cc23)c1 [GSK114],Kinases covered,PDGFRB,PDGFRB
Cc1nnc(-c2ccc3occ(-c4ccc(S(C)=O)cc4)c3c2)[nH]1 (stereo not drawn) [TPKI-85],Kinases covered,PIK3C3,PIK3C3
